{
  "source": "PubChem BioAssay (NCI)",
  "note": "Values joined by “and” are separate entries in the source; they are usually repeats but may differ in a detail not shown here. Equal values may be shown once. Compounds without any hit were thinned out: in the full panel of roughly 83,000, 20% have a hit.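 A percent growth of 40 corresponds to 60% growth inhibition; 0 means no net growth; -100 means all cells died. Active threshold: below 10.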 Active and inactive are the calls of the source.",
  "data": [
    {"test_system": "HL-60(TB) leukemia", "assay": "NCI-60 one-dose screen, 48 h (100 = growth as untreated, 0 = no growth, -100 = all killed)", "settings": "10 µM unless noted", "experimental": "Growth inhibition of the HL-60(TB) human tumor cell line is measured as a screen for anti-cancer activity. Cells are grown in 96 well plates and exposed to the test compound for 48 hours. Compounds are tested at a single concentration, which is 10^-5 M for most compounds. The reported endpoint is percent growth (GI% or GIPRCNT), where numbers from 0 - 100% represent growth inhibition, and numbers from -100% - 0 represent cell death. For example, a value of 40 represents 60% growth inhibition. A value of 0 means no net growth occurred over the course of the experiment. A value of -40 indicates 40% of cells at the beginning of the experiment died by the end of the experiment. A value of -100 means all cells are dead at the end of the experiment.\nNCI-60 Human Tumor Cell Lines Screen was performed using the standard one-dose NCI protocol, which is described in more detail at https://dtp.cancer.gov/discovery_development/nci-60/default.htm.\nCompounds with GIPRCNT values below 10 were considered active. Activity score was based on GIPRCNT using the following formula: […]\nScore is 0 for GIPRCNT values of 100 or above, 50 for GIPRCNT values of 0, and 100 for GIPRCNT values of -100.", "values": [
      {"smiles": "CC1(c2ccccc2)NC(=O)N(CC(=O)Nc2cccc(I)c2)C1=O", "note": "(stereo not given)", "growth": "84.2% (inactive)"},
      {"smiles": "O=C(N/N=C/c1ccc(Cl)cc1Cl)c1ccccc1Nc1cccc(C(F)(F)F)c1", "growth": "85.7% (inactive)"},
      {"smiles": "ClCc1ccc(-c2ccc(Cn3cnc4c(Cl)nc(Cl)nc43)cc2)cc1", "growth": "-53.7% (active)"},
      {"smiles": "Nc1c(C(=O)Nc2cccc3ccccc23)sc2nc3c(cc12)COCC3", "growth": "-4.22% (active)"},
      {"smiles": "Cc1nc(Nc2ncc(C(=O)Nc3c(C)cccc3Cl)s2)cc(N2CCN(CCO)CC2)n1", "growth": "107% (inactive) and 35.7% (inactive)"},
      {"smiles": "O=C1c2cc(I)ccc2Oc2cc([N+](=O)[O-])ccc2N1c1ccc(Cl)cc1F", "growth": "55.9% (inactive)"},
      {"smiles": "C/C(Nc1ccc(Cl)c(Cl)c1)=C1\\CCOC1=O", "growth": "96.6% (inactive)"},
      {"smiles": "NC(N)=N/N=C(/c1ccccc1)c1ccc(Cl)cc1", "growth": "105% (inactive)"},
      {"smiles": "Cc1cc(-c2cc(C)c(N)cc2C)c(C)cc1N", "growth": "90.2% (inactive)"},
      {"smiles": "O=C1c2ccccc2C(c2ccccc2)C1c1ccccc1", "note": "(stereo not given)", "growth": "76.4% (inactive)"},
      {"smiles": "O=S(=O)(Nc1ccc(F)c(Cl)c1)c1ccc(-c2cnc(C3CC3)o2)cc1", "growth": "8.62% (active)"},
      {"smiles": "CC(C)Sc1ncnc2nc[nH]c12", "growth": "95% (inactive)"},
      {"smiles": "C=C(C)[C@@H]1CC[C@]2(C)[C@H](CC=C3[C@@H]4[C@H](C)[C@@H](C)CC[C@]4(CO)CC[C@]32C)[C@@]1(C)CCCN", "growth": "-45.2% (active)"},
      {"smiles": "CCCCCn1sc(=O)n(Cc2ccc(CNC(=O)C(C)c3ccc(CC(C)C)cc3)cc2)c1=O", "note": "(stereo not given)", "growth": "102% (inactive) and -34.5% (active)"},
      {"smiles": "Cc1ccc2c(N/N=C\\c3ccco3)cc(C)nc2n1", "growth": "-53.3% (active)"},
      {"smiles": "O=C(/C=C/c1ccc(Cl)cc1)c1cccc(Nc2nc(Nc3ccccc3)nc(Nc3ccccc3)n2)c1", "growth": "95.9% (inactive)"},
      {"smiles": "S=C(NCc1ccc2c(c1)OCO2)N1CCN(c2ncnc3c2oc2ccccc23)CC1", "growth": "19.7% (inactive)"},
      {"smiles": "Cc1c(C(=O)NCc2ccccc2)[n+](=O)c2cc(F)ccc2n1[O-]", "growth": "189% (inactive)"},
      {"smiles": "O=c1ssc(Cl)c1-c1ccccc1", "growth": "48% (inactive)"},
      {"smiles": "COc1cccc(Nc2nc(NCCO)c3ccccc3n2)c1", "growth": "61.4% (inactive)"},
      {"smiles": "CCN(C(C)=O)c1ccc([N+](=O)[O-])cc1", "growth": "114% (inactive)"},
      {"smiles": "COC(=O)c1c2c(c(C)[n+]([O-])c1C)C(=O)C(NCc1ccc(Cl)cc1)=CC2=O", "growth": "80.3% (inactive)"},
      {"smiles": "COCCCNC1=C(C#N)C(=O)NC(c2cccs2)S1", "note": "(stereo not given)", "growth": "145% (inactive)"},
      {"smiles": "CCC(/C=C\\C(C)=O)CC", "growth": "104% (inactive)"},
      {"smiles": "OB(O)c1cccc(-c2nc3ccc4[nH]ncc4c3c3c2CCCC3)c1", "growth": "32.6% (inactive)"},
      {"smiles": "C/C(=N/O)c1ccc(F)cc1", "growth": "102% (inactive)"},
      {"smiles": "COc1cc2c(cc1OCCCCCn1c3ccccc3c3ccccc31)N=C[C@@H]1CCCN1C2=O", "growth": "-46.7% (active)"},
      {"smiles": "C=CCn1c(SCC(=O)Nc2ccc(C(=O)/C=C/c3cc4cc(OC)ccc4nc3Cl)cc2)nnc1-c1ccc(Br)cc1", "growth": "81.3% (inactive)"},
      {"smiles": "Oc1ccc(Cn2cc3c(c2-c2ccccc2)CCc2cnoc2-3)cc1", "growth": "93.8% (inactive)"},
      {"smiles": "COc1ccc2c(c1)c(-c1noc(C(=O)c3cn(C)c4ccc(Br)cc34)n1)cn2C", "growth": "84.4% (inactive)"},
      {"smiles": "Fc1cc2c(cc1Cl)N(c1ncnc3ccc(-c4ccc5n[nH]nc5c4)cc13)CC2", "growth": "69.3% (inactive)"},
      {"smiles": "N#CC1=C(N)Oc2cc(N)ccc2C1c1ccc(F)cc1", "note": "(stereo not given)", "growth": "88.9% (inactive)"},
      {"smiles": "O=C(N/N=C/c1ccccc1O)C(O)(c1ccccc1)c1ccccc1", "growth": "35% (inactive)"},
      {"smiles": "OCCN1CCN(CC/C=C2\\c3ccccc3Sc3ccc(Cl)cc32)CC1", "growth": "14.2% (inactive) and 19.5% (inactive)"},
      {"smiles": "C=CCc1nc2ccccc2s1", "growth": "105% (inactive)"},
      {"smiles": "Cc1ccc(C)c(C(O)(c2cc(C)ccc2C)C2(O)CCCCC2)c1", "growth": "96.5% (inactive)"},
      {"smiles": "COc1ccc(C2=NN(C(=O)c3cc(OC)c(OC)c(OC)c3)C(c3ccc(Cl)cc3)C2)cc1OC", "note": "(stereo not given)", "growth": "-54% (active)"},
      {"smiles": "O=S(=O)(Nc1ncccn1)c1ccc(NC2Nc3nc4ccccc4nc3S2)cc1", "note": "(stereo not given)", "growth": "101% (inactive)"},
      {"smiles": "OC(COc1cccc2ccccc12)CN1CCN(c2ccc(Cl)cc2)CC1", "note": "(stereo not given)", "growth": "55.5% (inactive) and 75.2% (inactive)"},
      {"smiles": "COc1ccc(/C=C/C(=O)c2cc(O)ccc2O)cc1", "growth": "3.32% (active)"}
    ]}
  ]
}
